A selection: hits, their analogues and other compounds. The true share with any hit is near 1.4%.
MbtI inh = blocks the Mycobacterium tuberculosis siderophore enzyme MbtI; inhibition, % (concentration not given with the values); P9WFX0; purified MbtI enzyme, fluorescence intensity read-out; AID 493033; 0.89% of 100,000 active; in the data active = inhibition mostly above about 56%, no sharp cut-off; inactive = mostly below about 77%
Mtb MenB inh = inhibitors of Mycobacterium tuberculosis MenB enzyme. P9WNP5. MenB enzyme assay, absorbance read-out. inhibition, % (concentration not given with the values). 0.43% of 100,000 active. AID 540299; in the data active = inhibition above about 21%, passing the limit was not always enough
Target sequence (P9WNP5 whole entry, looked up): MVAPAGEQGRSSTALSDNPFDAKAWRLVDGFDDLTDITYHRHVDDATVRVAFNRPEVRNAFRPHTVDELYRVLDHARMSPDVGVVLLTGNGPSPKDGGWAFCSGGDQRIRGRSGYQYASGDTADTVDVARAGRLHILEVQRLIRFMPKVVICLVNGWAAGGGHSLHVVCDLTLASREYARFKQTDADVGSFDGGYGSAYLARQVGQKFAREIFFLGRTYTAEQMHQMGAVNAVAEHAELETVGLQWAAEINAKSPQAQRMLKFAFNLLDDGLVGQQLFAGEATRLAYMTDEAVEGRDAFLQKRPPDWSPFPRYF
AID504770 = growth inhibitors of E. coli YBA685 in a screen for V. cholerae RctB (chromosome II replication) inhibitors | AID 504770 | z-score (test concentration not listed) | E. coli YBA685 rctB-dependent plasmid, OD600 growth, 3 h; active compounds read low | 0.27% of 130,000 active; in the data active = z-score below about -2, passing the limit was not always enough
Polio RdRp inh = poliovirus RNA polymerase inhibition; poliovirus polymerase elongation, fluorescence polarization; active compounds read low; % elongation, % (compound at 16.7 µg/mL); 0.66% of 150,000 active; in the data active = % elongation below about 90%
Large screens that a line does not name were inactive.

COc1cc(Cc2cnc(N)nc2N)cc(OC)c1OC	AID504770 -3.1
S=c1cc(-c2ccccc2)[nH]c(=S)[nH]1	MbtI inh 86
CN(CC(=O)Nc1ccc2[nH]c(=O)[nH]c2c1)Cc1ccccc1	none
Oc1ccc(O)cc1	MbtI inh 97
O=C(Nc1nc(CSc2nc3ccccc3s2)cs1)C1CC1	Polio RdRp inh 83
COc1cc(/C=C2/SC(=S)N(NC(C)=O)C2=O)ccc1O	none (no result: MbtI inh)
Fc1c(F)c(Oc2ccccc2)c(F)c(F)c1Oc1ccccc1	Mtb MenB inh 27
CC(=O)Nc1scc2c1c(=O)oc1ccccc12	none
CCc1ccc(C2CC(=O)NC(NC(=O)c3ccccc3)=N2)cc1 (stereo unspecified)	none
Oc1ccccc1/C=N/c1ccnn1-c1ccccc1	none
CCN(CC)S(=O)(=O)c1ccc2c(c1)nc(CC(=O)O)n2C	MbtI inh 94.1, Polio RdRp inh 81.0
Cc1nc(C(=O)NC2(O)C(=O)c3ccccc3C2=O)cs1	none (no result: MbtI inh, Mtb MenB inh, Polio RdRp inh)
NNC(=O)c1cc(=S)nc[nH]1	MbtI inh 99.2
Nc1c(N(C(=O)CC2OC(=O)c3ccccc32)C2CCCC2)c(=O)[nH]c(=O)n1Cc1ccccc1 (stereo unspecified)	none
CCCOc1ccccc1NC(=O)/C=C/C(N)=O	MbtI inh 100 (no result: Mtb MenB inh)
S=c1[nH]c2ccccc2n1-c1ccccc1	MbtI inh 92, Polio RdRp inh 78
O=C(Oc1cc(Cl)cc(Cl)c1)c1ccno1	AID504770 -2.5 (no result: MbtI inh, Mtb MenB inh, Polio RdRp inh)
Cc1ccc(OC(=O)c2ccno2)cc1	none (no result: MbtI inh, Mtb MenB inh, Polio RdRp inh)
Cc1ccc(N2C(=O)c3ccccc3C2=O)cc1	none
CCc1ccc(NC(=O)/C=C/c2ccco2)cc1	none
Oc1ccc(NCc2ccc(Br)cc2)cc1	none

Screens (PubChem BioAssay)
